The values that follow come from PubChem BioAssay (NCI).

Test [1] can be described thus: NCI Yeast Anticancer Drug Screen. Data for the rad50 strain (AID 155).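 Note: 0% = growth of vehicle-only cultures of the same strain.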 To be noted: S. cerevisiae rad50 strain growth inhibition; at 50.0 µM; active compounds read high. In a few lines: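 A DNA repair-deficient yeast mutant serves as the test organism; compound-induced growth inhibition is calculated against vehicle-treated cells.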
A short description of test [2]: NCI Yeast Anticancer Drug Screen. Data for the mec2-1 strain (AID 157). The following applies: S. cerevisiae mec2-1 strain, at 50.0 µM, active compounds read high. The essentials: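 Mutant yeast (mec2-1) grown with compound; growth inhibition relative to vehicle control reported.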
Test [3] in a line: NCI Yeast Anticancer Drug Screen. Data for the cln2 rad14 strain (AID 165).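 Note: 0% = growth equal to vehicle treated cultures.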 The following applies: S. cerevisiae cln2 rad14 strain, at 50.0 µM, active compounds read high. In a few lines: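 Readout is yeast growth inhibition versus vehicle-treated controls, using a strain with cln2 and rad14 alterations exposed to compound.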
Test [4] in a line: NCI Yeast Anticancer Drug Screen. Data for the bub3 strain (AID 167). To be noted: S. cerevisiae bub3 mutant strain, at 50.0 µM, active compounds read high. In a few lines: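 Inhibition values come from growth of compound-treated mutant yeast normalised to vehicle-treated controls.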
Test [5] is described as follows: NCI Yeast Anticancer Drug Screen. Data for the mlh1 rad18 strain (AID 175). To be noted: S. cerevisiae mlh1 rad18 strain growth inhibition; at 50.0 µM; active compounds read high. The essentials:
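Genetically defined yeast (DNA repair-deficient) exposed to compounds; growth inhibition determined relative to vehicle.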

Test [6] in a line: NCI Yeast Anticancer Drug Screen. Data for the sgs1 mgt1 strain (AID 161).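 Note: 0% = growth of cultures given vehicle only.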 The following applies: S. cerevisiae sgs1 mgt1 strain, at 50.0 µM, active compounds read high. The essentials:
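Yeast cells carrying a defined DNA-repair defect were exposed to test compounds. Growth inhibition was measured relative to vehicle-treated controls.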

The structures appear in SMILES notation. This is part of a sample that, as a whole, favours compounds with a hit. Of some 79,000 tested, about 15% had one in any assay. Unmarked numbers belong to inactive results. The source made the active and inactive calls. Cut-off read from the data, not from the text of the source: active = growth inhibition above about 70%; inactive = the rest.

For `C/C=C1\CN2CCc3c([nH]c4ccccc34)C2CC1CCO` (stereo not given), the growth inhibition was -16.8% in test [1]; -10.9% in test [2]; 12.7% in test [3]; -26.7% in test [4]; -24.9% in test [5].

In the case of `COC(=O)C(=O)C(C)C(=O)C(C)c1nc(NC(=O)Nc2ccc(Cl)cc2)n[nH]1` (stereo not given), the growth inhibition was 1.65% in test [1]; -3.7% in test [2]; -32% in test [3]; 13.4% in test [4]; 7.1% in test [5].

In the case of `Cc1ccc(-n2nnc(-c3ccc(Cl)c(Cl)c3)n2)cc1`, the growth inhibition in test [1] was -30.9%; in test [2], -40.8%; in test [3], -12.1%; in test [4], -18.6%; in test [5], -31.5%.

For `Nc1nc(N)nc(CCC(Br)(Br)Br)n1`, the growth inhibition in test [1] was 26.6%; in test [2] it was 4.75%; in test [3], 19.9%; in test [4], 21.9%; in test [5] it was 11.1%.

In the case of `CCCC(=O)c1ccccc1`, the growth inhibition in test [1] was 35.5%; in test [2], 3%; in test [3], 15%; in test [4], 26.1%; in test [5], 21.9%.

With `CNC1C(CO)OC(n2cnc3c(N)ncnc32)C1O` (stereo not given), the growth inhibition in test [1] is 1.85%; in test [2] it was -9.55%; in test [3], -60.8%; in test [4], 2.75%; in test [5], -13.2%.

With `CN(N)C(=O)Nc1ccc([N+](=O)[O-])cc1`, the growth inhibition in test [1] was 16.4%; in test [2], 5.65%; in test [3] it was 7.45%; in test [4], 12%; in test [5], -1.75%.

For `CCc1c(C#N)c(=O)[nH]c(=O)n1CCN1CCN(C(=O)NCCCCCCNC(=O)N2CCN(CCn3c(CC)c(C#N)c(=O)[nH]c3=O)CC2)CC1`, the growth inhibition in test [1] was 4.6%; in test [2] it was 2.55%; in test [3], -23.6%; in test [4] it was 2.7%; in test [5], -26.1%.

In the case of `CN(C)c1ccc(S(=O)(=O)c2ccc3nc(N)nc(N)c3c2)cc1`, the growth inhibition in test [1] was 29.2%; in test [2], 16.2%; in test [3], -26.5%; in test [4], -5.9%; in test [5], 3.85%.

Consider `C/C(=N\OC(=O)c1c(-c2c(Cl)cccc2Cl)noc1C)c1ccccc1O`, for which the growth inhibition is 1.5% in test [1]; -23.4% in test [2]; 12.2% in test [3]; -21.9% in test [4]; -4.75% in test [5].

In the case of `N#CC(C#N)=CN1CCCC1`, the growth inhibition was -19.6% in test [1]; 9.4% in test [2]; -12.3% in test [3]; -5.95% in test [4]; -1.7% in test [5].

For `COC1/C=C/OC2(C)Oc3c(C)c(O)c4c(O)c(c(/C=N/N(C)c5ccc([N+](=O)[O-])cc5[N+](=O)[O-])c(O)c4c3C2=O)NC(=O)C(C)=C/C=C/C(C)C(O)C(C)C(O)C(C)C(OC(C)=O)C1C` (stereo not given), the growth inhibition in test [1] was 10.2%; in test [2], 55.6%; in test [3] it was 63.6%; in test [4], 40.3%; in test [5] it was 56%.

`CC1(C)CC(N(CCO)CCO)CC(C)(C)N1O`: the growth inhibition in test [1] is 4.05%; in test [2], -2.8%; in test [3] it was -1.95%; in test [4], -7.2%; in test [5] it was 5.35%.

As for `Brc1cccc(C2SCc3nc4ccccc4n32)c1` (stereo not given), the growth inhibition was 33% in test [1]; 16.9% in test [2]; 19.9% in test [3]; 19.2% in test [4]; 21.4% in test [5].

Regarding `CCc1ccc(NC(=O)c2cc(OC)c(OC)c(OC)c2)cc1`, the growth inhibition in test [1] is 1.1%; in test [2], 29.4%; in test [3], -12.3%; in test [4], 17.5%; in test [5], 29.2%.

Take `Cn1c(=O)c(-c2ccccc2)c(O)c2ccccc21`: the growth inhibition in test [1] was 14.8%; in test [2], 12.4%; in test [6] it was -2.4%; in test [4], -8.1%; in test [5] it was -20.4%.

In the case of `Cc1ccc(N=Nc2c(O)ccc3n[nH]nc23)cc1`, the growth inhibition is 2.75% in test [1]; 0.2% in test [2]; -46% in test [3]; 18.9% in test [4]; 6.95% in test [5].

Regarding `CCC1OC(=O)C(C)C(OC2CC(C)(O)C(O)C(C)O2)C(C)C(O)C(C)(O)CC(C)C(=O)C(C)C(O)C1C` (stereo not given), the growth inhibition is -14.4% in test [1]; -22.6% in test [2]; -5.4% in test [3]; -21.2% in test [4]; -5.15% in test [5].

Turning to `O=C(CC(=O)c1ccccc1)CC(=O)c1ccc(C(=O)CC(=O)CC(=O)c2ccccc2)cc1`, the growth inhibition in test [1] was 29.4%; in test [2], 1.3%; in test [3], 0.85%; in test [4], -1.8%; in test [5] it was 22.4%.

In the case of `O=[N+]([O-])c1ccc(-c2csc(NCC3CCCO3)n2)cc1` (stereo not given), the growth inhibition was 24.3% in test [1]; -10.6% in test [2]; 21.1% in test [3]; 21.6% in test [4]; 17.9% in test [5].

With `CN(CC(=O)C(O)C(O)C(O)CO)c1ccccc1` (stereo not given), the growth inhibition is -10.4% in test [1]; -8.75% in test [2]; -16.1% in test [3]; -2.6% in test [4]; -9.7% in test [5].

Take `C/C=C/c1nc2ccccc2[nH]1`: the growth inhibition in test [1] is -11.2%; in test [2] it was -2.45%; in test [3] it was -2.45%; in test [4] it was -6.45%; in test [5], -0.95%.

Turning to `CC(C)(C)C(=O)C(C(=O)c1ccccc1)C(=O)C(C)(C)C`, the growth inhibition was -4.65% in test [1]; -16.4% in test [2]; 6.85% in test [3]; 9.8% in test [4]; -30.2% in test [5].

Regarding `O=S(=O)(O)c1cccc2c(O)cccc12`, the growth inhibition in test [1] is -7.9%; in test [2] it was -2.9%; in test [3], 34.9%; in test [4], 5.35%; in test [5], -32%.

As to `COC(=O)/C=C/C=C/C(=O)OC`, the growth inhibition is -4.85% in test [1]; -1.7% in test [2]; -41.9% in test [3]; -30.1% in test [4]; 3.85% in test [5].

For `O=S(=O)(/C=C/S(=O)(=O)c1ccccc1)c1ccccc1`, the growth inhibition in test [1] is 98.4% (active); in test [2], 98.8% (active); in test [3], 97.9% (active); in test [4], 98.5% (active); in test [5], 98.2% (active).

Regarding `CCC(=O)Nc1nnc(SCCCCCCCCCCSc2nnc(NC(=O)CC)s2)s1`, the growth inhibition was 4.95% in test [2]; 17.7% in test [6]; 19.3% in test [3]; -2.5% in test [4]; 21.5% in test [5].
